Source: the supplement of paper PMC6555819

Columns and labels:
Experiment in all cases: PBM binding z-score (relative to random genomic background probes); higher = stronger binding; sequences stand for … in GC…GCGATTGACAGCGTAGAATGAAGG
[1] = tested on: FXR:RXRa (NR concentration 270 nM, RXRa partner concentration 90 nM)
In short: (§1)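 Binding z-scores were set against random background probes. The data came from custom Agilent 4×180K protein-binding microarrays carrying double-stranded probes with 34-nt variable regions, incubated 1 h with ligand-free nuclear receptor dimers. Partner-specific antibodies detected binding, and scanned fluorescence was regression-normalized.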

[2] = tested on: LXRa:RXRa (NR concentration 270 nM, RXRa partner concentration 90 nM)
In short: as §1

[3] = tested on: LXRa homodimer (NR concentration 270 nM)
In short: as §1

[4] = tested on: LXRb:RXRa (NR concentration 270 nM, RXRa partner concentration 90 nM)
In short: as §1

[5] = tested on: LXRb homodimer (NR concentration 270 nM)
In short: as §1

[6] = tested on: PPARa:RXRa (NR concentration 270 nM, RXRa partner concentration 90 nM)
In short: as §1

[7] = tested on: PPARg:RXRa (NR concentration 180 nM, RXRa partner concentration 90 nM)
In short: as §1

[8] = tested on: PPARg:RXRa 270nM:90nM, anti-RXR (NR concentration 270 nM, RXRa partner concentration 90 nM)
In short: as §1

[9] = tested on: PPARg:RXRa 30nM:10nM, anti-RXR (NR concentration 30 nM, RXRa partner concentration 10 nM)
In short: as §1

[10] = tested on: PPARg:RXRa 90nM:30nM, anti-RXR (NR concentration 90 nM, RXRa partner concentration 30 nM)
In short: as §1

[11] = tested on: PPARg:RXRa DBDmut IVT, anti-RXR (DBD mutation: RXRa K156A/R161A, NR concentration 270 nM, RXRa partner concentration 90 nM)
In short: as §1

[12] = tested on: PPARg:RXRa IVT, anti-PPARg (NR concentration 270 nM, RXRa partner concentration 90 nM)
In short: as §1

[13] = tested on: PPARg DBDmut:RXRa IVT, anti-PPARg (DBD mutation: PPARg1 K132A/R137A, NR concentration 270 nM, RXRa partner concentration 90 nM)
In short: as §1

[14] = tested on: PPARg DBDmut IVT, anti-PPARg (DBD mutation: PPARg1 K132A/R137A, NR concentration 270 nM)
In short: as §1

[15] = tested on: PPARg homodimer (NR concentration 180 nM)
In short: as §1

[16] = tested on: PXR:RXRa (NR concentration 270 nM, RXRa partner concentration 90 nM)
In short: as §1

[17] = tested on: PXR homodimer (NR concentration 270 nM)
In short: as §1

[18] = tested on: RARa:RXR (NR concentration 270 nM, RXRa partner concentration 90 nM)
In short: as §1

[19] = tested on: RARa homodimer (NR concentration 270 nM)
In short: as §1

[20] = tested on: RARb:RXRa (NR concentration 270 nM, RXRa partner concentration 90 nM)
In short: as §1

| Sequence | PBM binding z-score [1] | PBM binding z-score [2] | PBM binding z-score [3] | PBM binding z-score [4] | PBM binding z-score [5] | PBM binding z-score [6] | PBM binding z-score [7] | PBM binding z-score [8] | PBM binding z-score [9] | PBM binding z-score [10] | PBM binding z-score [11] | PBM binding z-score [12] | PBM binding z-score [13] | PBM binding z-score [14] | PBM binding z-score [15] | PBM binding z-score [16] | PBM binding z-score [17] | PBM binding z-score [18] | PBM binding z-score [19] | PBM binding z-score [20] |
| --- | --- | --- | --- | --- | --- | --- | --- | --- | --- | --- | --- | --- | --- | --- | --- | --- | --- | --- | --- | --- |
| TAGCCTAGGTCATTGGGCCAGTCTAGTACGCATC | 3.99 | 3.21 | 0.181 | 1.78 | 0.0728 | 3.41 | 3.3 | 3.25 | 0.536 | 2.3 | 2.31 | 3.52 | -0.286 | -0.617 | 1.58 | 1.19 | -0.0454 | 1.82 | -0.767 | 3.53 |
| GGAACGAGGGCATTCGAGTTTATAGCATGGCGAT | 1.12 | 4.61 | 0.296 | 0.629 | -0.537 | 1.57 | 0.982 | 0.798 | -0.0706 | 0.209 | 2.91 | 2.31 | -0.439 | -0.834 | -0.0637 | 5.87 | 7.33 | 1.14 | -0.16 | 1.9 |
| CAAACTAGGTCAAGGTCAATGTCGGTTTGTGCCA | 6.03 | 5 | 3.19 | 4.14 | 1.08 | 5.94 | 9.35 | 7.99 | 6.08 | 8.16 | 8.55 | 8.45 | 5.91 | 4.78 | 4.97 | 4.89 | 2.16 | 4.96 | 2.18 | 5.03 |
| CCGACTGGGGCATAAGGTTACCTTAAGCCAGCCC | 0.144 | 2.16 | -0.305 | 0.631 | -1.36 | 1.9 | 2.04 | 3.18 | 0.872 | 2.64 | 2.68 | 3.27 | -0.344 | -1.61 | 0.545 | 0.197 | -0.44 | 1.22 | -0.764 | 1.49 |
| CATACTGGGTCAGCTAGGCCAGAGTAGGGACGGC | 0.696 | 0.526 | -0.513 | 0.249 | -0.198 | 2.16 | 3.45 | 2.95 | 0.499 | 2.06 | 4.6 | 5.45 | 0.321 | 0.266 | 0.468 | 0.34 | -0.327 | 0.776 | -0.0823 | 3.04 |
| ATCTCTAGGTAAAGATAGTTCAGTGATTGCAAAT | 0.768 | 3.86 | 0.679 | 1.04 | 0.794 | 0.72 | 0.511 | 0.72 | 0.406 | 0.607 | 2.16 | 1.82 | 0.778 | 1.85 | 1.19 | 1.38 | 0.822 | 0.722 | 1.29 | 0.865 |
| AGAATGAGGTTATTAAGATCCGGGAATTGCGGTC | 1.33 | 2.41 | -0.0229 | 1.24 | -0.217 | 2.49 | 1.06 | 1.15 | 0.0449 | 0.869 | 2.93 | 2.17 | 0.655 | 0.352 | 1.11 | 0.959 | 0.153 | 1.28 | -0.0311 | 1.48 |
| CCTTACGGGTCAATGTTATAGCACGGGTGGTACG | 4.09 | 2.96 | 0.175 | 2.61 | 0.428 | 3.96 | 3 | 3.22 | 1.1 | 2.16 | 1.71 | 2.59 | 0.14 | 0.289 | 1.3 | 2.45 | -0.0609 | 3.35 | 0.558 | 3.57 |
| TCTATTAGTGGAAGGGCAACCGACGAGTCCGTTT | 0.67 | 0.688 | 0.218 | 0.807 | 0.57 | 0.716 | 0.0931 | 1.91 | 3.26 | 2.56 | 2.03 | 0.68 | 0.155 | -0.147 | 0.597 | 0.698 | 0.821 | 0.778 | 0.46 | 1.59 |
| CCTAGTCGGTCAGGAGGTCACACACCGGATATGA | 3.96 | 4 | 2.81 | 3.49 | 0.605 | 4.55 | 4.89 | 5.09 | 3.26 | 4.26 | 2.85 | 4.85 | 0.312 | 0.324 | 4.25 | 4.34 | 1.2 | 5.23 | 2.27 | 4.25 |
| TCATATAGGTAAAAGGTGAACGTCGGTGTGGTAA | 2.13 | 2 | 0.308 | 1.96 | 0.0983 | 5.54 | 9.49 | 8.84 | 8.77 | 9.46 | 5.71 | 5.6 | 1.12 | 1.53 | 1.65 | 1.86 | 0.862 | 2.9 | 1.07 | 2.15 |
| GCTCGGAGGACAAGGTCAGAACTTTGTCCGTAGA | 1.86 | 1.64 | -0.253 | 1.31 | -0.462 | 2.22 | 0.592 | 1.57 | 0.0801 | 0.802 | -0.664 | 0.754 | -0.824 | -0.981 | 0.718 | 1.87 | -0.398 | 2 | -0.812 | 3.2 |
| CATTCAGGGTCAGCTAGGCCAGAGTAGGGACGGC | 5.24 | 4.08 | 0.181 | 2.92 | 1.42 | 4.82 | 3.87 | 3.94 | 1.29 | 2.81 | 1.6 | 3.11 | 2.17 | 0.968 | 1.47 | 2.74 | 0.0308 | 3.58 | 0.262 | 4.42 |
| CAAACTAGGTCATCGGAAGGTCAAAGTCCGCATG | 6.11 | 5.83 | 5.44 | 4.82 | 1.45 | 6.01 | 8.72 | 7.35 | 5.14 | 7.04 | 7.98 | 8.45 | 2.01 | 2.98 | 5.96 | 5.37 | 1.97 | 6.84 | 1.67 | 4.97 |
